Results filed as inconclusive are left out. A structure can be active in one record and inactive in another. Calls of active or inactive are those of the source. Calls follow the shape of the dose curve; as a rule, active = well fitted cell-killing curve with a large enough effect in the repeat runs (not every such curve was filed as active); inconclusive = weak or mixed curves, or effect the other way; inactive = no such curve, though single readings can be large or run the other way.

Results on 40 molecules are retold here after PubChem BioAssay (Tox21).
% is scaled to controls: 0 for no effect and ±100 for the full control effect; potency is read from the fitted curve at half-maximal effect.

This assay in a line: qHTS assay to identify small molecule antagonists of the farnesoid-X-receptor (FXR) signaling pathway - cell viability counter screen (AID 743221). Also: nearly all actives have a fitted effect of over 50% in size. Particulars: FXR-bla HEK293T viability, CellTiter-Glo luminescence, 16 h; series mostly up to 62.6 µM; activity change, negative = cytotoxicity: at the top concentration. An excerpt: National Center for Advancing Translational Sciences [NCATS]
NIH Chemical Genomics Center [NCGC]
U.S. Environmental Protection Agency [EPA]
National Institutes of Environmental Health Sciences [NIEHS]
National Toxicology Program [NTP]
U.S. Food and Drug Administration [FDA]
The farnesoid-X-receptor (FXR), a nuclear hormone receptor, is highly expressed in liver, intestine, kidney and adrenal cortex. Natural ligands of FXR are the bile acids (Cholic acid, Chenodeoxy cholic acid etc). FXR is an important regulator of diverse metabolic pathways, including the bile acid homeostasis, lipid and glucose metabolisms. FXR regulates the expression of target genes by binding either as a monomer or as a heterodimer with the retinoid X receptor (RXR). Numerous studies have reported that FXR exerts protective function during cholestasis, diabetes, liver regeneration, and cancer. To identify compounds that inhibit FXR signaling, GeneBLAzer FXR-UAS-bla HEK 293T cell line (Invitrogen, Carlsbad, CA) containing a beta-lactamase reporter gene under the control of a UAS response element was used to screen the Tox21 10K compound library. The cytotoxicity of the Tox21 compound library against the FXR-bla cell line was tested in parallel by measuring the cell viability using CellTiter-Glo assay in the same wells.
Tox21 Assay Protocol Summary:
FXR-bla cells were dispensed at 5000 cells/5uL/well in 1536-well black wall/clear bottom plates using a Multidrop Combi (Thermo Fisher Scientific, Waltham, MA) dispenser. After the assay plates were incubated at 37 C and 5% CO2 for 5 h, 23 nL of compounds dissolved in DMSO, positive controls or DMSO only was transferred to the assay plate by a Pintool station (Kalypsys, San Diego, CA), followed by addition of 1 uL Chenodeoxycholic acid (50 uM, final concentration in the wells). The assay plates were incubated at 37C for 16 h. After 1 uL of LiveBLAzerTM B/G FRET substrate was added using a Bioraptr Flying Reagent Dispenser (FRD) workstation (Beckman Coulter, Indianapolis, IN), the plates were incubated at room temperature for 2 h, and fluorescence intensity was measured by an Envision plate reader (PerkinElmer, Shelton, CT). For cell viability readout that measures cytotoxicity, 4uL/well of CellTiter-Glo reagent was added into the assay plates using a Bioraptr FRD. After 30 min incubation at room temperature, the luminescence intensity in the plates was measured using a ViewLux plate reader (PerkinElmer).
(In general: Quantitative high-throughput screening tests each substance at several concentrations.)
`CCCCCC/C=C\CCCCCCCC(=O)O`: the “activity change, negative = cytotoxicity” value is -17.4% (inactive).
Take `CC(C)(C)CC(C)(C)c1ccc(Nc2ccc(C(C)(C)CC(C)(C)C)cc2)cc1`: the activity change, negative = cytotoxicity is 1.78% [at 5.95 µM] (inactive).
Still for that read-out and setting: next, `CCC(C)[O-].CCC(C)[O-].CCOC(=O)/C=C(/C)[O-].[Al+3]`: -4.17% (inactive); `COC(C)=O`: -3.19% [at 81.1 µM] (inactive).
Consider `O=c1[nH]c(=O)n([C@H]2C[C@H](O)[C@@H](CO)O2)cc1F`, for which the Potency was 11.9 µM (active).
Take `Cc1cc(C(C)(C)C)c(O)c(C)c1Cn1c(=O)n(Cc2c(C)cc(C(C)(C)C)c(O)c2C)c(=O)n(Cc2c(C)cc(C(C)(C)C)c(O)c2C)c1=O`: the “activity change, negative = cytotoxicity” value was -13.6% (inactive).
Regarding `COC(=O)c1ccccc1C`, the “activity change, negative = cytotoxicity” value is 8.07% (inactive).
Same read-out and setting: next, `O=C(O)c1cc(-c2ccc(F)cc2F)ccc1O`: -13.4% (inactive); `CCCCC(CC)CN1CN(CC(CC)CCCC)CC(C)(N)C1` (stereo not given): -11.9% (inactive); `O=C(c1ccc(O)c(O)c1)c1ccc(O)cc1O`: 3.9% (inactive).
As for `COC(=O)c1ccccc1OC`, the “activity change, negative = cytotoxicity” value was -10.3% (inactive).
Turning to `Cc1ccc(N/N=c2\c(=O)cc/c(=N\Nc3ccc(S(=O)(=O)O)cc3)c2=O)c(C)c1`, the “activity change, negative = cytotoxicity” value is 0.777% (inactive).
Consider `OC1CCCc2ccccc21` (stereo not given), for which the “activity change, negative = cytotoxicity” value is -1.14% [at 81.1 µM] (inactive).
Consider `CCc1ccc(Br)cc1`, for which the “activity change, negative = cytotoxicity” value was -15.8% [at 81.1 µM] (inactive).
On to `O=C(O)Cc1ccccc1Nc1c(Cl)cccc1Cl`, for which the Potency entry was “inactive”.
On to `CC(C)(C)NSc1nc2ccccc2s1`, for which the “activity change, negative = cytotoxicity” value is 1.49% [at 81.1 µM] (inactive).
`Clc1sc(Cl)c(Cl)c1Cl`: the “activity change, negative = cytotoxicity” value was 5.41% (inactive).
The same measure, in the same setting: next, `O=C(/C=C/c1ccc(O)c(O)c1)O[C@@H](C(=O)O)[C@@H](OC(=O)/C=C/c1ccc(O)c(O)c1)C(=O)O`: 9.41% (inactive).
Take `CCc1cccc(CC)c1NC(=O)CN(CC(=O)O)CC(=O)O`: the “activity change, negative = cytotoxicity” value is 0.352% (inactive).
Regarding `Cc1cc(C(C#N)c2ccc(Cl)cc2)c(Cl)cc1NC(=O)c1cc(I)cc(I)c1O` (stereo not given), the Potency was 29.8 µM (active).
As for `OC/C=C/CO`, the “activity change, negative = cytotoxicity” value is 3.14% (inactive).
Consider `S=C([S-])NCCNC(=S)[S-].S=C([S-])NCCNC(=S)[S-].[Mn+2].[Zn+2]`, for which the “activity change, negative = cytotoxicity” value was 21.3% (inactive).
`O=[N+]([O-])c1cccc(C(F)(F)F)c1`: the “activity change, negative = cytotoxicity” value is -2.73% [at 81.1 µM] (inactive).
Regarding `COc1cccc2c1C(=O)c1c(O)c3c(c(O)c1C2=O)C[C@@](O)(C(C)=O)C[C@@H]3O[C@H]1C[C@H](N)[C@H](O)[C@H](C)O1`, the Potency is 55.3 µM (active) and inactive.
As for `Cc1c(C)c([N+](=O)[O-])c(C(C)(C)C)c([N+](=O)[O-])c1C`, the “activity change, negative = cytotoxicity” value is -0.754% (inactive).
As to `CCC(CC)C(C)CCOC(C)=O` (stereo not given), the “activity change, negative = cytotoxicity” value was 6.82% (inactive).
On to `CC(=O)OCC=C(C)C`, for which the “activity change, negative = cytotoxicity” value is -11.7% (inactive).
As for `Cc1c(C)c2c(c(C)c1OC(=O)c1cccnc1)CC[C@@](C)(CCC[C@H](C)CCC[C@H](C)CCCC(C)C)O2`, the “activity change, negative = cytotoxicity” value was 10.7% (inactive).
Same read-out and setting: next, `CCCCCC(C)OC(=O)COc1ccc(Cl)c2cccnc12` (stereo not given): -0.468% (inactive).
Take `CN1CCC[C@@H]1CCO[C@](C)(c1ccccc1)c1ccc(Cl)cc1`: the Potency was 29.8 µM (active).
In the case of `O=[N+]([O-])c1ccc(F)c(Cl)c1`, the “activity change, negative = cytotoxicity” value was 0.336% (inactive).
In the case of `O[C@@H]([C@H](O)[C@H](O)CBr)[C@H](O)CBr`, the “activity change, negative = cytotoxicity” value was 7.69% (inactive).
Consider `CCCCCCCCCCCCCC[N+](C)(C)Cc1ccccc1`, for which the Potency was 49.7 µM (active).
For `C#Cc1ccc(-c2ccccc2F)cc1`, the “activity change, negative = cytotoxicity” value was 1.36% (inactive).
Take `CC(=O)Oc1cc2c(s1)CCN(C(C(=O)C1CC1)c1ccccc1F)C2` (stereo not given): the “activity change, negative = cytotoxicity” value was -0.631% (inactive).
For the molecule `Cc1cc(C)c(/C=C2\C(=O)Nc3ccccc32)[nH]1`, the “activity change, negative = cytotoxicity” value is 1.23% (inactive).
`O=C1NC(=O)[C@@H]2CC=CC[C@H]12`: the “activity change, negative = cytotoxicity” value was -28.2% (inactive).
Consider `Cc1cccc(C(=O)O)c1O`, for which the “activity change, negative = cytotoxicity” value was 13% (inactive).
Regarding `CCCc1ccc(OCC(=O)N2CCN(C(=O)COc3ccc(CCC)cc3OC)CC2)c(OC)c1`, the “activity change, negative = cytotoxicity” value was 4.53% (inactive).
The same measure, in the same setting: the result for `C=CC(C)(CCC=C(C)C)OC=O` (stereo not given) reads -2.07% (inactive).
